From PubChem BioAssay
ATXN2 expr inh – reduces ATXN2 reporter expression in HEK-293 cells | AID 1745845 | Potency, µM (titrated, usually from 57 µM), for inactives: at the highest dose activity change, negative = inhibition, most hits filed as inhibitors | HEK-293 ATXN2-luciferase reporter, luminescence, 24 h | 360,000 tested, 0.72% active; note: % is set by controls: 0 for no effect and ±100 for the full control effect; nearly all actives have a fitted effect of over 55% in size
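qHTS (up to 57 uM final) was run with 24 h compound exposure of reporter cells at 37 °C. Each well was multiplexed: SteadyGlo luminescence measured ATXN2-luciferase expression after a fluorogenic Gly-Phe-AFC viability readout (25 uM final).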
HepG2 tox – kills HepG2 cells in TGF-b inhibitor counter-screen; 410,000 tested, 0.76% active; Potency, µM (doses to about 46.1 µM), for inactives: top-dose activity change, negative = cytotoxicity, usual class: cytotoxic; HepG2 CAGA-GFP viability, ATP luminescence, 18 h
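HepG2 CAGA-GFP cells (1000/well, DMEM with 1% FBS) received compound, then TGF-beta at 500 pg/mL final, and were incubated 18 hours at 37 degrees C. Viability was read by CellTiter-Glo luminescence. Media-only wells were set as complete cell-killing and DMSO as no toxicity.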
S2 tox – viability counter-screen for ATXN expression inhibitors. S2 cells (HEK-293 line with an ATXN2-luciferase reporter) viability, CellTiter-Fluor protease fluorescence, 24 h. 400,000 tested, 0.49% active. Potency, µM (titrated, usually from 56.7 µM), usual class: cytotoxic; note: nearly all actives have a fitted effect of over 40% in size
12-LOX inh – blocks human arachidonate 12S-lipoxygenase. purified 12hLO, xylenol orange hydroperoxide absorbance. Potency, µM (doses to about 108 µM), for the others: top-dose activity change, negative = inhibition, actives largely listed as inhibitors. 580,000 tested, 1.1% active; note: % is set by controls: 0 for no effect and ±100 for the full control effect
Target sequence (P18054 whole entry, looked up): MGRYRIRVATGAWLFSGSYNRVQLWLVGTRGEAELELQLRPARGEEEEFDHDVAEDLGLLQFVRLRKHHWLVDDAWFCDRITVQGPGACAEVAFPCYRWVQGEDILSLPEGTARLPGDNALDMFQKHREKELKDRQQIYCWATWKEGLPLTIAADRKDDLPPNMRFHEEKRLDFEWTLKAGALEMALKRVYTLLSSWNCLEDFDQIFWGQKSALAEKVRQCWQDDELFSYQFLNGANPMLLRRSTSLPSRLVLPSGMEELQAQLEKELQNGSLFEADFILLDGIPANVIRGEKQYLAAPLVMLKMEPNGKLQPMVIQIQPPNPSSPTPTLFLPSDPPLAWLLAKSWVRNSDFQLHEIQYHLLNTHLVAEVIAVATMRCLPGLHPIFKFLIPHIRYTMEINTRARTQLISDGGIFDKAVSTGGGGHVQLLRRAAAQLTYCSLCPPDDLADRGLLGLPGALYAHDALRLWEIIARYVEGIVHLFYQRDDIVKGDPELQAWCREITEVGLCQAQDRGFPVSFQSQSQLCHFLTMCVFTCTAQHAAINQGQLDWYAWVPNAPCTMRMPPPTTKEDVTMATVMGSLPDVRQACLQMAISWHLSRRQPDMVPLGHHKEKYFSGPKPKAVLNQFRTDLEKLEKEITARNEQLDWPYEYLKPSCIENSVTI
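Purified human 12hLO at 150 nM in 25 mM Hepes, 0.01% Triton X-100, pH 7.0, preincubated 15 min at room temperature with compound. Reaction started with 40 uM arachidonic acid, 30 min at room temperature. Hydroperoxide measured by Fe-xylenol orange, 573/405 nm absorbance ratio.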
TGFb inhibitor – blocks TGF-b signaling; HepG2 CAGA-GFP TGF-b/SMAD3 reporter, GFP fluorescence, 18 h; TGF-beta stimulated, 500 pg/mL final; Potency, µM (doses to about 46.1 µM), for the others: top-dose activity, negative = inhibition, hits mostly inhibitors; 410,000 tested, 1.2% active; AID 588855; note: % is set by controls: 0 for no effect and ±100 for the full control effect; nearly all actives have a fitted effect of over 65% in size
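Inhibition was scored as loss of TGF-beta-induced (500 pg/mL final, 18 hours, 37 degrees C) GFP in HEPG2 cells carrying a CAGA-GFP reporter, in DMEM with 1% FBS. Well GFP was summed per cell; Activity was normalised to unstimulated and stimulated DMSO wells, then concentration-response fitting.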
The depositor's hits bear a star; i = inactive; ? = inconclusive; nt = no result given; [ ] = dose if it differs, or a comment. Only some compounds are listed: those with a hit (about 2.7% of all), similar ones and a draw of the others. Calls come from the whole dose curve; as a rule, active = well fitted curve in the direction sought with a large enough effect; inconclusive = small, poorly fitted or top-dose-only effect, or another doubt; inactive = no such curve, though single readings can be large; an effect the other way counts as inactive or inconclusive. Potency is the fitted concentration of half-maximal effect.

SMILES	ATXN2 expr inh	HepG2 tox	S2 tox	12-LOX inh	TGFb inhibitor
O=C1CC(c2ccccc2Oc2cccc(Cl)c2)C(n2cncn2)C(=O)C1C1NCCc2ccccc21 (centres undefined)	-4%	-2%	i	32µM*	-2%
O=C(O)/C=C/c1ccc([N+](=O)[O-])cc1	nt	nt	nt	58%	nt
Cc1ccsc1C(=O)N1CCN(C(=O)c2nnn3c2COC(c2ccc(Cl)cc2)C3)CC1 (centres undefined)	nt	nt	nt	14%	nt
CC(C)CNC(=O)C(C)(C)Oc1nn(CC2CC2)c2ccc(CN3CCCC3)cc12	nt	nt	nt	11%[176 µM]	nt
CCCCN(CC(O)COc1cccc(C)c1)CC(O)COc1cccc(C)c1 (centres undefined)	-33%	-100%	?	?	16µM*
Cc1ccc(N2CCC3(CCCN3Cc3ccc4nsnc4c3)CC2)nn1	nt	nt	nt	52%	nt
Cn1c(=O)c2c(ncn2CC(=O)OCC(=O)NC(=O)c2ccccc2)n(C)c1=O	nt	nt	nt	2%	nt
NN1C(=O)/C(=C2/Sc3ccccc3N2CCCS(=O)(=O)O)SC1=S	nt	0%	?	14µM*	15%
C=C(C)COc1cc(C)cc2oc(=O)c(CC(=O)Nc3nc(CC(=O)O)cs3)c(C)c12	nt	nt	nt	-15%	nt
CN(C)C(=O)c1ccc(-c2nccc(-n3ccnc3)n2)cc1	nt	nt	nt	22µM*	nt
Cc1ccc(NC(=O)c2sc3nc(N4CCOCC4)c4c(c3c2N)CC(C)(C)OC4)cc1	-22%	7%	i	-22%	9%
CCN(CC)CCNC(=O)c1cc(-c2ccco2)nc2ccccc12	-15%	-24%	i	?	1%
N[C@@H]1CC[C@@H]1NC(=O)c1ccccc1OC(F)(F)C(F)F	nt	nt	nt	30%	nt
Cc1ccncc1-c1c(C)nn2c1N(Cc1cccc(OC(F)(F)F)c1)CCC2	nt	nt	nt	-24%[176 µM]	nt
O=[N+]([O-])c1ccc2nc(-c3ccc(Cl)cc3)[nH]c2c1	nt	-40%	i	20µM*	?
COc1cc2c(NC3CCN(C)CC3)nc(N3CCCCC3)nc2cc1OCCOCCN(C)C	nt	-39%	nt	nt	-100%
Cc1c(-n2nnnc2SC(C)c2ccccc2)c(=O)n(-c2ccccc2)n1C (centres undefined)	nt	nt	nt	3%	nt
COc1cc(Nc2nc(SCC(=O)c3ccc(Br)cc3)nc3ccccc23)cc(OC)c1	nt	10µM*	nt	0%	?
CC(C)CNC(=O)CN1CCN(c2nc(C(F)(F)F)nc3ccccc23)CC1	nt	nt	nt	4%	nt
Cc1ccc(C)c(NC(=O)N2CCC(N3CCN(Cc4ccccn4)C(=O)C3=O)CC2)c1	nt	nt	nt	9%	nt
S=C(NCCCc1cnc[nH]1)NCCCN(CCc1ccc(Cl)cc1)c1ccc(Br)cn1	nt	10µM*	nt	nt	?
CCCCNc1nc(-c2ccc3c(c2)CC(=O)N3)cs1	nt	nt	nt	32µM*	nt
CCC(=O)Nc1cc2c(cc1Cl)-c1ccccc1C2	45%	13µM*	i	-6%	17%
O=C(c1cc(COc2cccc(C(F)(F)F)c2)on1)N1CCC(c2ccncc2)CC1	14µM*	-43%	?	nt	?
CCOc1c(CNc2ccc(N3CCOCC3)c(C(=O)O)c2)cccc1OC	nt	nt	nt	25%	nt
SMILES	ATXN2 expr inh	HepG2 tox	S2 tox	12-LOX inh	TGFb inhibitor
CCCCC(=O)NC(c1ccc(C(C)C)cc1)c1ccc2cccnc2c1O (centres undefined)	-82%	-46%	i	-10%	?
COC(=O)c1cnc(Nc2nc(C(N)COCc3ccccc3)cs2)nc1C(F)(F)F (centres undefined)	-9%	-81%	i	5%	?
O=C(N/N=C/c1c(O)ccc2ccccc12)c1cccc(C(F)(F)F)c1	3µM*	-34%	nt	?	?
O=C1N[C@@H](c2ccccc2)COC(=O)[C@H](Cc2ccc(F)cc2)CC/C=C/C[C@@H]1CC(=O)N(CCO)Cc1ccccc1	?	-16%	10µM*	-13%	?
CCc1ccc(NC(=O)CSC2=Nc3ccccc3C3=NC(CC(=O)NCc4ccc5c(c4)OCO5)C(=O)N23)cc1 (centres undefined)	8%	-29%	25µM*	-29%	-33%
CCN1CCN(CCOc2ccc(Cl)cc2)CC1	-9%	-8%	i	1.4µM*	-1%
